Test results as given in the supplement of paper PMC4166925.
± gives the standard deviation of the averaged measurements. Whole data set: some 33,000 sequences, median “E-score (dimensionless, -0.5 to 0.5)” near -0.049, cut for the highest 2% near 0.37. What follows is part of a selection rich in the highest values, with near analogues and random picks from the rest.

system: T1, PmTbr T-box DNA-binding domain (GST fusion); assay: PBM E-score of 8-mer (E-score (dimensionless, -0.5 to 0.5)); Tbr is Tbrain of the sea star Patiria miniata (Pm) or the sea urchin Strongylocentrotus purpuratus (Sp); higher = stronger binding preference; details: the construct has about 5 more residues each side
T1 sequence: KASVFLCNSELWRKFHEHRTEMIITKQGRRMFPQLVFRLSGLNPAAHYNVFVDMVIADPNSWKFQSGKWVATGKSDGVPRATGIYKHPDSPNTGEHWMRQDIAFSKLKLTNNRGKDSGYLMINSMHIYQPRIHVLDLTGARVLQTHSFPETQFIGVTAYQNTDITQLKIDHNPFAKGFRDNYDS
Method in brief: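 Primer extension turned Universal Agilent oligonucleotide arrays double-stranded. They were incubated with 200 nM protein in PBS (pH 7.5); the protein was a GST-fused Tbr T-box DNA-binding domain expressed in BL21 E. coli at 20 °C and purified on glutathione. Every ungapped 8-mer was scored from the scanned, quantified probe intensities, and the Universal PBM Analysis Suite gave each an enrichment E-score averaged over duplicate arrays.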

Sequence	PBM E-score of 8-mer
AAGCAGTC	-0.167 ± 0.023
AATGTCAC	0.329 ± 0.034
CACACCCG	0.426 ± 0.019
CAGGTGCG	0.4533 ± 0.0028
CGTCAACA	0.311 ± 0.036
AGGCAGCG	-0.0107 ± 0.078
ACTCTTAT	-0.0869 ± 0.047
CGTGATAA	0.251 ± 0.034
CAGAAGTA	-0.223 ± 0.0053
ACGCTTCT	0.106 ± 0.035
AAGTTTCT	0.101 ± 0.091
GGGGTGAC	0.3431 ± 0.0017
CAGTAAAC	-0.125 ± 0.0037
CGTGTCGC	0.295 ± 0.023
AGTGCTTC	-0.15 ± 0.097
AGACTTTG	-0.00767 ± 0.055
AAGTGCGG	0.247 ± 0.0065
CAACTGTG	0.231 ± 0.015
CACACCAA	0.3718 ± 0.0018
ACCACGCG	0.1217 ± 0.0011
GCGCGACA	0.36 ± 0.023
CACACAAA	0.0927 ± 0.064
TAACAAGA	0.0263 ± 0.085
AACAATAT	0.00943 ± 0.055
CACAACAA	0.278 ± 0.0061

Sequence	PBM E-score of 8-mer
CGATTGCC	-0.0231 ± 0.013
ACACTTTG	0.404 ± 0.014
ACAAGTGC	0.249 ± 0.005
CACCTCCA	0.423 ± 0.0067
ACTGTTAT	0.0989 ± 0.046
AACAGGTA	0.126 ± 0.015
AGTTGTGA	0.387 ± 0.017
GGTCACAC	0.4613 ± 0.0012
CACACACA	0.303 ± 0.0096
TCACCACA	0.204 ± 0.054
CGCGCTCA	0.13 ± 0.034
TCGGACAA	-0.0104 ± 0.018
AAACGTTG	-0.22 ± 0.042
CGCACAGA	-0.108 ± 0.087
AGTTGTTG	0.195 ± 0.0086
GAGCGAAC	0.0537 ± 0.089
AGGCGTCA	0.4194 ± 0.0035
AGGTTATG	0.0583 ± 0.03
AATGTTCC	-0.191 ± 0.0029
ACACCTGT	0.472 ± 0.00061
CTCAACAC	0.321 ± 0.029
AAAAGCGG	-0.261 ± 0.1
AAACTTCT	-0.236 ± 0.043
ATAACAAA	-0.00818 ± 0.13
ACTGCACG	-0.149 ± 0.031

Sequence	PBM E-score of 8-mer
AATGGTCG	-0.249 ± 0.14
CGTAGGCC	-0.213 ± 0.033
ATCAGGTG	0.404 ± 0.0092
CCGCAGGC	0.000335 ± 0.0022
AACACTGA	0.182 ± 0.069
TCGCGCGA	0.3886 ± 0.0024
CTCGACAC	0.387 ± 0.029
AAGCGTGA	0.401 ± 0.018
ACACCCGG	0.3462 ± 0.00071
CGAAAGTC	0.0804 ± 0.023
AACTTAGA	-0.157 ± 0.055
AATCACAC	0.462 ± 0.0075
GGTAAACC	0.131 ± 0.039
AAAAGTGT	0.413 ± 0.015
ATCTTAAT	-0.171 ± 0.13
TGTTAACA	0.38 ± 0.0039
CCCTAATA	-0.219 ± 0.027
CTTCGCTC	0.00268 ± 0.066
ACACATAG	0.268 ± 0.022
GCGCACCA	-0.0144 ± 0.01
AGTATTGG	-0.0858 ± 0.022
AAAGACGT	-0.108 ± 0.008
CACCTGTC	0.4274 ± 0.0023
ACTGAAAC	-0.0158 ± 0.016
GGTGGCAC	0.38829 ± 0.00023

Sequence	PBM E-score of 8-mer
TATTGGGA	-0.222 ± 0.0037
AACCTCGG	-0.124 ± 0.033
TACCTCGA	-0.0364 ± 0.012
CCCATTTA	0.0289 ± 0.005
ATTGTCGG	0.0329 ± 0.01
AGCTTCAT	-0.00536 ± 0.11
AGTGCTGC	0.0868 ± 0.0037
ATGTCACG	0.262 ± 0.012
AACGAGCC	-0.319 ± 0.096
AGATGTCC	-0.322 ± 0.016
AGTAGGTC	-0.148 ± 0.05
ACAAGGTA	-0.0243 ± 0.03
CGTAAACG	0.0455 ± 0.046
AATGCTCC	-0.0523 ± 0.0048
ACGTGACT	0.0526 ± 0.086
AACCTTTC	-0.105 ± 0.047
ATCTACCG	-0.157 ± 0.067
GTGTATCA	-0.00951 ± 0.055
ACTTCGAC	0.14 ± 0.024
GTGTGAGA	0.4583 ± 0.0027
TGCGTGAA	0.3679 ± 0.0033
TAGTGATA	0.245 ± 0.035
TACCTCCA	-0.00358 ± 0.099
CGTATGCA	-0.0979 ± 0.032
CGGGTGTC	0.4001 ± 0.002
